High-throughput results (PubChem BioAssay)
Compounds with a hit are over-represented: about 3.5% of the library has one in this group of screens.
Sm TGR inh: qHTS Assay for the Inhibitors of Schistosoma Mansoni Peroxiredoxins. AID 485364, 2010. 360,000 compounds, 3% hits. Potency, µM (titrated, usually from 114 µM), most hits filed as inhibitors. Schistosoma mansoni thioredoxin glutathione reductase (TGR), Q962Y6. purified TGR, DTNB reduction, TNB absorbance 405 nm; note: nearly all actives have a fitted effect of over 60% in size
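Kinetic colorimetric format: TGR-catalysed, NADPH-driven DTNB reduction monitored via TNB absorbance. Enzyme dispensed at 20 nM; compound exposure 15 min at room temperature before reaction start.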
NS1 function inh: qHTS Assay for Inhibitors of Influenza NS1 Protein Function; Potency, µM (top dose mostly 46.1 µM); 270,000 compounds, 0.4% hits; calls by dose curve; note: actives are rising curves; nearly all actives have a fitted effect of over 50% in size
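Compounds were scored for reversing the slow growth caused by influenza A NS1 in S. cerevisiae, measured by optical density at 600 nm. Assay medium contained 2% galactose at pH 6.0; NS1-free yeast of the same strain were the positive control.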
TbPYK inhibitor: qHTS of Trypanosoma Brucei Inhibitors | pyruvate kinase (Trypanosoma brucei), Q57TT1 | TbPYK enzyme, Kinase-Glo Plus ATP luminescence, 45 min | Potency, µM (titrated, usually from 76.8 µM), hits mostly inhibitors | 410,000 compounds, 0.12% hits; note: nearly all actives have a fitted effect of over 50% in size
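In this concentration-response screen, enzyme-free wells defined baseline while DMSO plates tracked drift. Each reaction combined TbPYK, substrate, compound and 130 uM ADP for 45 min at room temperature. Kinase-Glo Plus luminescence gave the signal.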
RE007 growth inh: qHTS Assay for Inhibitors of the HIV-1 protein Vpr; S. pombe RE007 Vpr strain, BacTiter-Glo ATP luminescence, 24 h; Potency, µM (series often up to 92.2 µM), actives largely listed as inhibitors; 360,000 compounds, 0.21% hits; AID 651644, 2012; active = well fitted falling curve with a large enough effect; inconclusive = small, poorly fitted or top-dose-only effect; inactive = no such curve, though single readings can be large or run the other way; note: nearly all actives have a fitted effect of over 50% in size
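Fission yeast RE007 carrying one integrated HIV-1 vpr copy, seeded at OD 0.01 in PMG+AL medium with 23 nL pinned compound. Grown 24 h at 30 degrees; viability read by BacTiter-Glo luminescence after 5 min.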
LmPK inhibitor: qHTS Assay for Inhibitors of Leishmania Mexicana Pyruvate Kinase (LmPK). AID 1721, 2009. Potency, µM (doses to about 57.5 µM), hits mostly inhibitors. purified LmPK, Kinase-Glo ATP luminescence, 1 h. 290,000 compounds, 0.37% hits. Q27686
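0.1 nM LmPK, 0.5 mM PEP, 0.1 mM ADP; 50 mM imidazole pH 7.2, 7 mM MgCl2, 50 mM KCl; 1 h RT. Kinase-Glo luminescence readout, normalized to no-enzyme (full inhibition) and uninhibited wells.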
Giardia FBPA inh-1: qHTS Assay for Inhibitors of Fructose-1,6-bisphosphate Aldolase from Giardia Lamblia. A8B2U2. purified Giardia FBPA. Potency, µM (series often up to 59.6 µM), hits mostly inhibitors. 290,000 compounds, 0.71% hits. AID 2451, 2010; note: nearly all actives have a fitted effect of over 55% in size
Target sequence (A8B2U2 whole entry, looked up): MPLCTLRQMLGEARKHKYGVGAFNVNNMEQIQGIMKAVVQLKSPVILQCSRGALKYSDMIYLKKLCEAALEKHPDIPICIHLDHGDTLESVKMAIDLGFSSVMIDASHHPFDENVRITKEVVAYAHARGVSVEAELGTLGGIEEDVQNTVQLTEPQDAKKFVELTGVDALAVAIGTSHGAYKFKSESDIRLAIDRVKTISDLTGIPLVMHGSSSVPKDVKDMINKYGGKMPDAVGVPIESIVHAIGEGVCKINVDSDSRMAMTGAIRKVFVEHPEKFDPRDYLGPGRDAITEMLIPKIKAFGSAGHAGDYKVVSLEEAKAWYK
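Giardia FBPA (40 nM reagent) was preincubated 10 min at RT with compound (up to 57.5 uM final), then substrate plus GAPDH/TPI/NAD/arsenate coupling system with diaphorase/resazurin was added; resorufin fluorescence (525/598 nm) was read after 20 min.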
Giardia growth: qHTS Assay for Inhibitors of Fructose-1,6-bisphosphate Aldolase from Giardia Lamblia: Giardia lamblia growth inhibition; shares compounds with Giardia FBPA inh-1; Giardia lamblia trophozoite growth inhibition; Potency, µM (top dose mostly 57.5 µM), most hits filed as inhibitors; 1,500 compounds, 5% hits; AID 2785, 2010;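 note: trophozoites exposed to compound for 48 h at 37 °C; nearly all actives have a fitted effect of over 70% in size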
Mammal cell tox: qHTS Assay for Inhibitors of Fructose-1,6-bisphosphate Aldolase from Giardia Lamblia: Mammalian cellular toxicity. shares compounds with Giardia FBPA inh-1. mammalian cell viability counter-screen, qHTS. Potency, µM (titrated, usually from 57.5 µM), hits mostly inhibitors. 1,500 compounds, 4% hits;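 note: Chinese hamster ovary cells used as mammalian cytotoxicity surrogate; viability measured as cellular ATP by luminescence; compound exposure lasted 48 h before reading; nearly all actives have a fitted effect of over 60% in size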
Giardia FBPA inh-2: qHTS Assay for Inhibitors of Fructose-1,6-bisphosphate Aldolase from Giardia Lamblia: Primary screen confirmation; shares compounds with Giardia FBPA inh-1; purified Giardia aldolase enzyme activity, qHTS; Potency, µM (doses to about 57.5 µM), actives largely listed as inhibitors; 1,500 compounds, 5% hits; note: nearly all actives have a fitted effect of over 45% in size
Rabbit aldolase: qHTS Assay for Inhibitors of Fructose-1,6-bisphosphate Aldolase from Giardia Lamblia: Rabbit FBPA Selectivity; shares compounds with Giardia FBPA inh-1; Rabbit muscle FBPA enzyme inhibition, selectivity counter-screen; Potency, µM (series often up to 57.5 µM), actives largely listed as inhibitors; 1,500 compounds, 4% hits; AID 2794, 2010; note: nearly all actives have a fitted effect of over 60% in size
GAPDH counter: qHTS Assay for Inhibitors of Fructose-1,6-bisphosphate Aldolase from Giardia Lamblia: Coupling assay counterscreen confirmation; shares compounds with Giardia FBPA inh-1; GAPDH coupling enzyme counterscreen, biochemical, qHTS; Potency, µM (series often up to 57.5 µM), actives largely listed as inhibitors; 1,500 compounds, 6% hits; AID 2795, 2010; note: nearly all actives have a fitted effect of over 55% in size
Hits are given with their value; [ ] = remark or other dose. Unless noted, calls come from the whole dose curve; as a rule, active = well fitted curve in the direction sought with a large enough effect; inconclusive = small, poorly fitted or top-dose-only effect, or another doubt; inactive = no such curve, though single readings can be large; an effect the other way counts as inactive or inconclusive.

Screening COc1ccccc1Cn1c(CNS(=O)(=O)c2cccc([N+](=O)[O-])c2)nc2cccnc21 returned Sm TGR inh inactive and TbPYK inhibitor inactive.
CCCCCCCCCCCCCCCCC(C(=O)O)C(O)(CC(=O)O)C(=O)O (stereo not drawn) was read as TbPYK inhibitor inactive.
CC(=O)Nc1ccc(-c2ccc(NC(C)=O)c(O)c2)cc1O was read as Sm TGR inh inactive, NS1 function inh inactive, TbPYK inhibitor inactive, RE007 growth inh inactive, LmPK inhibitor inactive, Giardia FBPA inh-1 inactive, Giardia growth inactive, Mammal cell tox inactive, Giardia FBPA inh-2 2.59µM, Rabbit aldolase inactive and GAPDH counter inconclusive.
CN1CCN(C(c2cccnc2)c2ccc3cccnc3c2O)CC1 (stereo not drawn) was read as Sm TGR inh 0.251µM, NS1 function inh inactive, TbPYK inhibitor inactive, RE007 growth inh inactive, LmPK inhibitor inactive, Giardia FBPA inh-1 inconclusive, Giardia growth inactive, Mammal cell tox inactive, Giardia FBPA inh-2 inconclusive, Rabbit aldolase inactive and GAPDH counter inactive.
Screening COc1cc(OC)cc(C(=O)N2CCN(Cc3ccccc3[N+](=O)[O-])CC2)c1 returned Sm TGR inh inactive, NS1 function inh inactive, TbPYK inhibitor inactive, RE007 growth inh inactive, LmPK inhibitor inactive, Giardia FBPA inh-1 17.7µM, Giardia growth inactive[10.4 µM], Mammal cell tox inactive, Giardia FBPA inh-2 inactive, Rabbit aldolase inactive and GAPDH counter inactive.
For COc1ccc(CNC(=O)C2CCN(S(=O)(=O)c3cccc(C(F)(F)F)c3)CC2)cc1 the results were Sm TGR inh inactive, TbPYK inhibitor inactive and RE007 growth inh inactive.
Screening COc1ccc2cc3cc(C(=O)NCCN4CCN(Cc5ccccc5)CC4)oc3nc2c1 returned Sm TGR inh inactive, NS1 function inh inactive, TbPYK inhibitor inactive, RE007 growth inh inactive, LmPK inhibitor inactive and Giardia FBPA inh-1 inactive.
For O=C(c1ccccc1)N1CCN(Cc2ccccc2C(F)(F)F)CC1 the results were Sm TGR inh inactive, TbPYK inhibitor inactive, RE007 growth inh inactive, LmPK inhibitor inactive, Giardia FBPA inh-1 19.9µM, Giardia growth inactive, Mammal cell tox inactive, Giardia FBPA inh-2 inactive, Rabbit aldolase inactive and GAPDH counter inactive.
CC(C)c1ccccc1OCC(O)CN1CCN(S(=O)(=O)c2ccc([N+](=O)[O-])cc2)CC1 (stereo not drawn) was read as Sm TGR inh inactive, NS1 function inh inactive, TbPYK inhibitor inactive, RE007 growth inh inactive, LmPK inhibitor inactive, Giardia FBPA inh-1 18µM, Giardia growth 5.6µM, Mammal cell tox inactive, Giardia FBPA inh-2 inactive, Rabbit aldolase inactive and GAPDH counter inactive.
Screening COc1ccc(C(=O)NC(=S)N2CCOCC2)cc1Br returned Sm TGR inh inactive, NS1 function inh inactive, TbPYK inhibitor inconclusive, RE007 growth inh inactive, LmPK inhibitor inactive, Giardia FBPA inh-1 15.8µM, Giardia growth inconclusive, Mammal cell tox inactive, Giardia FBPA inh-2 inactive, Rabbit aldolase inactive and GAPDH counter inactive.
